Screening data deposited in PubChem BioAssay by National Center for Advancing Translational Sciences (NCATS).
In the library only some 15% were active in any assay of this set; here they are far more common.
RORg inh: qHTS for inhibitors of ROR gamma transcriptional activity. Nuclear receptor ROR-gamma (Mus musculus), P51450. Drosophila S2 Gal4-RORgamma UAS-luciferase reporter, 20 h. Potency, µM (titrated, usually from 53.6 µM), inactives show at the top dose activity change, negative = inhibition, usual class: inhibitors. 5.4% of 310,000 active; note: nearly all actives have a fitted effect of over 60% in size
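Luciferase reporter read in Schneider cells carrying Gal4-RORγ (mouse) and UAS-Photinus luciferase; cells given compound 1 h before 700 uM copper sulfate induction, then incubated 20 h at ambient temperature.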
ALOX12 inh: Primary qHTS assay for inhibitors of human arachidonate 12S-lipoxygenase (ALOX12): Round 2; Polyunsaturated fatty acid lipoxygenase ALOX12 (Homo sapiens), P18054; purified 12hLO, xylenol orange hydroperoxide absorbance; Potency, µM (series often up to 108 µM), for the others: at the top dose activity change, negative = inhibition, actives largely listed as inhibitors; 1.1% of 580,000 active; AID 1671190, 2021
Target sequence (P18054 whole entry, looked up): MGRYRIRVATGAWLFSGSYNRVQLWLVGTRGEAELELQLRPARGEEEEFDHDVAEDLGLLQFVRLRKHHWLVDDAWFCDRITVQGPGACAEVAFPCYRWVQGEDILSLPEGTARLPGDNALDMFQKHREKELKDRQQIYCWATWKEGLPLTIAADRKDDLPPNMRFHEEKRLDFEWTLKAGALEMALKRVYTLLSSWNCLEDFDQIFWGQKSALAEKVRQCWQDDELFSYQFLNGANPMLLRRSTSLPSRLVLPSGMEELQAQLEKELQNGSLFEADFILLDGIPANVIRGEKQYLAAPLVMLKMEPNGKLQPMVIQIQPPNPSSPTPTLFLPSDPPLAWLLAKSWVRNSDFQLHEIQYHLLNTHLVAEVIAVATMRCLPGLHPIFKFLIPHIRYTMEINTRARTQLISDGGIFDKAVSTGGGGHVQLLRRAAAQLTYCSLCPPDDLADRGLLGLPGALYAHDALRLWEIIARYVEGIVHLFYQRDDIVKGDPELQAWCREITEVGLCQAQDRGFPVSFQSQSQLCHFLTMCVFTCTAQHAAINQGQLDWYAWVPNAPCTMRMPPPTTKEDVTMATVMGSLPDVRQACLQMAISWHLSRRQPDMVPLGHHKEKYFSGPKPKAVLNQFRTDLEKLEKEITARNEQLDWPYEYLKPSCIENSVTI
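Hydroperoxide product was detected by ferrous iron/xylenol orange as the 573 to 405 nm absorbance ratio. Arachidonic acid at 40 uM (final) was turned over for 30 min at room temperature by 150 nM human 12hLO, pH 7.0 Hepes buffer, after 15 min compound preincubation.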
Gal4-VP16 FLuc: VP16 counterscreen qHTS for inhibitors of ROR gamma transcriptional activity; Potency, µM (doses to about 53.6 µM), for the others: top-dose activity, negative = inhibition, actives largely listed as inhibitors; 3.5% of 310,000 active; Drosophila S2 Gal4-VP16 UAS-luciferase, luminescence, 20 h;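 note: Gal4-VP16 expression switched on by copper sulfate through the metallothionein promoter; nearly all actives have a fitted effect of over 50% in size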
TDP1 cell noCPT: qHTS for Inhibitors of human tyrosyl-DNA phosphodiesterase 1 (TDP1): qHTS in cells in absence of CPT; DT40 Tdp1-/- hTDP1 cells, no CPT, ATP luminescence, 48 h; Potency, µM (doses to about 46.2 µM), for the others: top-dose activity change, negative = growth inhibition, hits mostly inhibitors; 15% of 420,000 active; note: nearly all actives have a fitted effect of over 55% in size
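Chicken DT40 Tdp1-/- cells complemented with human TDP1, screened without camptothecin (DMSO vehicle only), 400 cells/well. Compounds pin-transferred, cells incubated at 37 °C for at least 48 hr. Growth read as ATP-dependent luminescence (CellTiter-Glo, 30 min at RT).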
ELG1 DNA repair: qHTS screen for small molecules that inhibit ELG1-dependent DNA repair in human embryonic kidney (HEK293T) cells expressing luciferase-tagged ELG1. HEK293T ELG1-luciferase reporter, luminescence, 16 h; DNA damage induced by 5-fluorouridine. Potency, µM (highest dose often 46.1 µM), without a hit: at the highest dose activity change, negative = inhibition, hits mostly inhibitors. 2.3% of 330,000 active; note: nearly all actives have a fitted effect of over 55% in size
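Quantitative HTS, concentration-response format. 2,000 cells/well co-treated with 5-fluorouridine and compound, 16 hr in 5% CO2 at 37 °C; ONE-Glo luminescence read after 30 min.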
DT40 TDP1 CPT: qHTS for Inhibitors of human tyrosyl-DNA phosphodiesterase 1 (TDP1): qHTS in cells in presence of CPT; chicken DT40 Tdp1-/-;hTDP1 cells + 20 nM CPT, ATP luminescence, 48 h; Potency, µM (highest dose often 46.2 µM), for inactives: at the highest dose activity change, negative = growth inhibition, usual class: inhibitors; 12% of 420,000 active; AID 686979, 2013; note: nearly all actives have a fitted effect of over 55% in size
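Cell growth measured by CellTiter-Glo luminescence after a minimum 48 h, 37 C compound exposure with 20 nM CPT in Tdp1-knockout DT40 cells stably expressing hTDP1, seeded 400/well; qHTS titration format.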
The depositor's hits bear a star; i = inactive; ? = inconclusive; . = no result given; [ ] = another dose, or the depositor's remark. Calls come from the whole dose curve; as a rule, active = well fitted curve in the direction sought with a large enough effect; inconclusive = small, poorly fitted or top-dose-only effect, or another doubt; inactive = no such curve, though single readings can be large; an effect the other way counts as inactive or inconclusive. % is set by controls: 0 for no effect and ±100 for the full control effect; potency is the fitted concentration of half-maximal effect.

SMILES	RORg inh	ALOX12 inh	Gal4-VP16 FLuc	TDP1 cell noCPT	ELG1 DNA repair	DT40 TDP1 CPT
N#Cc1c(SCC(N)=O)nc2c(c1-c1cccs1)CCCC2	.	-13.4%	.	.	.	.
C[C@@H]1CN([C@@H](C)CO)C(=O)c2cc(NC(=O)C3CC3)ccc2O[C@@H]1CN(C)Cc1ccc(Cl)c(Cl)c1	.	5.4%	.	23.1µM*	?	20.6µM*
COc1ccc(CC(=O)N2CCC(Oc3ccc(C(=O)N(C)C)cn3)CC2)cc1Cl	.	2.8%	.	.	.	.
CCCOC(=O)c1c(NC(=O)CCC(=O)O)sc2c1CCCCC2	8.3%	-0.8%	5.0%	-7.7%	13.2%	19.2%
COc1ccc2c(c1)CCc1cn[nH]c1-2	-21.6%	.	9.5%	23.1µM*	-0.1%	?
CCn1c(=O)c(C(=O)Nc2ccccn2)c(O)c2ccccc21	1.8%	-3.6%	1.8%	?	-5.6%	5.1%
COC(=O)c1cc(S(=O)(=O)N2CCN(c3ccc(F)cc3)CC2)c[nH]1	-21.5%	10.3%	-18.6%	-21.0%	-4.5%	-28.6%
COc1ccc(CC(=O)NCc2ccccn2)cc1OC	11.2µM*	i	-5.6%	-3.3%	3.6%	4.7%
COc1ccc(N2C(=O)C(Cl)=C(Nc3c(C)n(C)n(-c4ccccc4)c3=O)C2=O)cc1	?	?	19.3%	5.8µM*	9.3%	2.59µM*
C/C=C/c1ccc(OCCCCNCc2ccco2)c(OC)c1	7.3%	-27.6%	-18.5%	?	-1.7%	25.9µM*
Cc1ccc(-c2n[nH]c(=S)n2/N=C/c2ccc(C)o2)cc1	5.01µM*	?	3.55µM*	?	1.2%	?
CCOc1ccc(Cl)cc1-c1cc(C(=O)Nc2ccc(C(C)C)cc2)[nH]n1	.	0.7%	.	16.4µM*	.	?
CC(=O)Nc1ccc2nc(-c3ccccn3)[nH]c2c1	10µM*	?	-23.8%	0.9%	?	-23.4%
CCOC(=O)Cn1c2[n+](c3ccccc31)CC(O)CS2 (stereo not given)	-42.5%	?	-1.1%	12.2%	-4.4%	6.4%
S=C1NC(c2ccccc2)=NCN1c1ccc(Cl)cc1	11.2µM*	?	?	-19.9%	?	-8.2%
O=C(Oc1ccc(NC2=C(Cl)C(=O)c3ccccc3C2=O)cc1)c1ccc([N+](=O)[O-])cc1	?	.	4.2%	7.31µM*	?	8.2µM*
O=C(CCCc1cccs1)N(CC1CCOC1)C1CC1 (stereo not given)	.	13.5%	.	.	.	.
CCCCn1c(CCl)nc2cc(S(=O)(=O)N3CCOCC3)ccc21	.	3.4%	.	6.51µM*	?	4.61µM*
Nc1ccc(/C=C/c2ccc3ncccc3c2)cc1	?	0.0%	?	?	?	?
O=C(NCc1ccccc1Br)c1cccc2c1C(=O)c1ccc(-c3ccc(OC(F)(F)F)cc3)cc1S2(=O)=O	.	.	.	7.31µM*	?	8.2µM*
CC(C(=O)Nc1ccccc1-c1ccccc1)N(C)Cc1nc2ccccc2c(=O)[nH]1 (stereo not given)	14.1µM*	45.5%	-8.0%	20.6µM*	?	13µM*
CC1CCCCC1NC(=O)C1(c2ccccc2)CCC1 (stereo not given)	.	64.8%	.	.	.	.
COc1cccc(NC(=O)C2(C)CCN2Cc2ccc(OC(C)C)cc2)c1 (stereo not given)	.	1.4%	.	?	.	?
